Source: PubChem
Most compounds without a hit are left out; they make up all but 4.4% or so of the library.
D1 ag: human D1 receptor agonism; P21728; HEK293 T-REx D1 cells, calcium flux, agonist mode; activation, % at 2 µM; hit rate 1% among 360,000; AID 504660; further: 0% is about no effect
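Tetracycline-induced HEK293 TREx D1 cells, force-coupled to calcium signalling, were dye-loaded with a no-wash calcium kit. Compound was pin-added after a 10 s baseline. Fluorescence was read kinetically at 1 cycle/s for 180 s, with calcium rises flagged as agonism.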
TRHR PAM: allosteric enhancers of human TRH receptor. enhancement, % at 2 µM. TRHR cells, fluo-8 calcium fluorescence, EC20 TRH enhancement. hit rate 0.66% among 360,000; in the data active means enhancement above about 30%; further: 0% is about no effect
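Enhancer read-out: after compound pinning and an initial kinetic agonist-mode read, an EC20 of TRH (10 nM final) was injected and fluo-8 calcium signal (Ex 480/Em 530) followed at 1 s/cycle for 100 cycles in TRHR-expressing cells.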
D1 antagonist: human D1 dopamine receptor antagonism; P21728; activity change, negative = inhibition, % at 10 µM; hit rate 3.2% among 360,000; HEK293 TREx D1 cells, calcium flux, dopamine EC80; active compounds read low; in the data active means activity change below about -30%; further: on the % scale 0 is the no-effect control and ±100 the full control effect
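Using tetracycline-induced force-coupled D1 Hek293 cells and a calcium dye, signals were followed for 180 s after compound, then for 180 s after EC80 dopamine, to detect inhibitors.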
D1 PAM: enhances dopamine response at the human D1 receptor; P21728; HEK293 TREx D1 cells, calcium flux, dopamine EC20 potentiation; potentiation, % at 10 µM; hit rate 0.036% among 360,000; AID 504651; in the data active means potentiation above about 30%; further: 0% is about no effect
USP1 inh: USP1/UAF1 (human) deubiquitinase inhibition; O94782; recombinant USP1/UAF1, Ub-Rhodamine cleavage fluorescence; Potency, µM (top dose mostly 57.1 µM), for inactives: at the highest dose activity change, negative = inhibition, actives largely listed as inhibitors; hit rate 0.23% among 390,000; AID 743255; active means well fitted inhibition curve with a large enough effect; inconclusive means small, poorly fitted or top-dose-only effect; inactive means no such curve, though single readings can be large or run the other way; further: potency means the concentration at half of the fitted maximal effect; on the % scale 0 is the no-effect control and ±100 the full control effect; nearly all actives have a fitted effect of over 60% in size
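High-throughput fluorogenic screen: 1nM USP1/UAF1 complex, Ub-Rho substrate 150nM final, 50mM HEPES pH 7.8 with 0.5mM EDTA, 0.1 mg/ml BSA, 1mM TCEP and 0.01% Tween-20.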
TRHR ag: TRH receptor (human) agonism. P34981. TRHR cells, calcium flux fluo-8, FDSS agonist mode. activation, % at 2 µM. hit rate 0.18% among 360,000; further: 0% is about no effect
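Agonist-mode FDSS calcium read (Ex 480/Em 530, 1 s cycles) in 1536-well TRHR cells with fluo-8 dye, after 10-cycle baseline and 23 nL compound addition; TRH at EC20 (10 nM final) added afterwards for the enhancer phase.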
Starred values were filed as active, the others as inactive; ! = not active in a repeat. Unless noted, no stated cut-off is given here; in the data, active means activation above about 30%; inactive means the rest.

What do the screens show for `CCOC(=O)c1ccc(NC(=O)C(C)N(c2ccc(OCC)cc2)S(C)(=O)=O)cc1` (centres undefined)?
D1 ag: 4.5; TRHR PAM: 2.1; D1 antagonist: 4.1; D1 PAM: -3.0; USP1 inh: -20.3%; TRHR ag: 1.6

What do the screens show for `COc1cc2c(cc1OC)C1O[C@](CCCCN3C(=O)c4ccccc4C3=O)(C2)OC2=C1C(=O)CC(C)(C)C2`?
D1 ag: 4.6; TRHR PAM: 7.4; D1 antagonist: -7.7; D1 PAM: -2.4; TRHR ag: 0.3

Results for COc1cccc(C2=NOC(C(=O)Nc3cc(C)nn3-c3ccccc3)C2)c1OC (centres undefined) ?
D1 ag: 6.1; TRHR PAM: -3.3; D1 antagonist: 5.2; D1 PAM: 0.1; USP1 inh: -17.4%; TRHR ag: 0.3

What do the screens show for `C/C=C/C(=O)Nc1cccc(C2=NOC3(C2)C[C@H](C(N)=O)N(C(=O)/C=C/C)C3)c1` (some centres undefined)?
D1 ag: 0.2; TRHR PAM: 2.6; D1 antagonist: -41.8*; D1 PAM: -0.9; USP1 inh: -17.9%; TRHR ag: -0.6

What do the screens show for `CCOC(=O)c1cc2c(=O)n3ccccc3nc2n(C(C)C)c1=NC(=O)C(C)(C)Oc1ccc(Cl)cc1`?
D1 ag: -1.3; TRHR PAM: 1.7; D1 antagonist: -39.8*; D1 PAM: -0.6; USP1 inh: -15.9%; TRHR ag: -0.2

How did CN(Cc1ccccc1)Cc1c[nH]c2ccccc12 do in these assays?
D1 ag: 7.5; TRHR PAM: -0.6; D1 antagonist: -61.5*; D1 PAM: -13.7; USP1 inh: 3.3%; TRHR ag: 0.8

How did CC(=O)c1cc(F)c(N2CCN(C(=O)COc3ccc(F)cc3)CC2)cc1C do in these assays?
D1 ag: 6.6; TRHR PAM: -1.8; D1 antagonist: -32.9*; D1 PAM: -7.2; USP1 inh: -6.1%; TRHR ag: -0.1

Results for O=C(CN1CCCCC1)Nc1nc(-c2ccc(Cl)cc2)cs1 ?
D1 ag: 1.1; TRHR PAM: -2.6; D1 antagonist: -52.5*; D1 PAM: -1.7; USP1 inh: -18.2%; TRHR ag: -0.3

How did NC(=O)c1ccc(Oc2ccc(Cl)cc2)c([N+](=O)[O-])c1 do in these assays?
D1 ag: 0.5; TRHR PAM: 1.7; D1 antagonist: -11.1; D1 PAM: 3.0; USP1 inh: -1.1%; TRHR ag: -0.3

Results for Cc1ccc(CNC(=O)/C=C/c2ccccc2Cl)cc1 ?
D1 ag: 6.7; TRHR PAM: 3.4; D1 antagonist: -12.1; D1 PAM: -3.2; USP1 inh: -17.8%; TRHR ag: 1.7

What do the screens show for `CCc1nn(CC(=O)NC2CC2)c(=O)c2cc3c(OC)cccc3n12`?
D1 ag: 0.3; TRHR PAM: 14.5; D1 antagonist: -30.0; D1 PAM: -6.8; USP1 inh: -23.5%; TRHR ag: -0.5

How did CN(CC(=O)Nc1ccc(Cl)c(C(F)(F)F)c1)C(=O)c1ccc(S(=O)(=O)N2CCOCC2)cc1 do in these assays?
USP1 inh: -29.6%

Results for O=C1/C(=C/c2ccc(Br)cc2)Oc2cc(O)ccc21 ?
D1 ag: 45.0*; TRHR PAM: 0.5; D1 antagonist: -9.8; D1 PAM: -5.7; USP1 inh: -18.0%; TRHR ag: 13.8

Results for CCOc1ccccc1NC(=O)COC(=O)c1cn(CC)c2nc(C)ccc2c1=O ?
D1 ag: 1.0; TRHR PAM: -2.9; D1 antagonist: -0.1; D1 PAM: -0.1; USP1 inh: -15.7%; TRHR ag: -2.0

How did COc1cc(NC(=O)c2cccc3c2C(=O)N(C2CCCCC2)C3)cc(OC)c1OC do in these assays?
D1 ag: -1.4; TRHR PAM: 4.7; D1 antagonist: -77.6*!; D1 PAM: 1.5; USP1 inh: -14.1%; TRHR ag: -1.1
